Bioassay records as filed in PubChem BioAssay.
PKA-R2B activ: activators of PKA-R2B holoenzyme, primary screen, biochemical, fluorescence polarization, Cy5-IP20, human. cAMP-dependent protein kinase catalytic subunit beta (Homo sapiens) + cAMP-dependent …. PKA-R2B holoenzyme dissociation; R2B truncated from residue 108, S112A mutant; 0% DMSO only, 100% 113 µM cGMP. activation, % at 11.4 µM. actives 0.079% (n = 340,000). AID 504700, 2011;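 active = activation above a cutoff set at the mean over all compounds plus 3 SD, cut at about 18% in these data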;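 also: higher means more holoenzyme dissociation and a rise in polarization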
PAFAH2 inh: PAFAH2 enzyme inhibitors, primary screen, biochemical, fluorescence polarization, human | recombinant PAFAH2, FP-rhodamine activity probe | inhibition, % at 3.39 µM | actives 0.99% (n = 340,000);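 active = inhibition above the mean over all tested compounds plus 3 SD, cut at about 30% in these data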;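 also: inhibitors block probe labeling of enzyme so polarization drops; 0% = enzyme with DMSO and 100% = wells lacking PAFAH2 protein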
PAFAH1B3 inh: PAFAH1B3 enzyme inhibitors, primary screen, biochemical, fluorescence polarization, human; Platelet-activating factor acetylhydrolase IB subunit alpha1 (Homo sapiens), Q15102; recombinant PAFAH1B3, FP-rhodamine probe; inhibition, % at 3.39 µM; actives 0.28% (n = 340,000); AID 492972, 2010;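 active = inhibition above the screen-wide average of all tested compounds plus 3 SD, cut at about 25% in these data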;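 also: 0% = enzyme with DMSO only and 100% = wells lacking PAFAH1B3 protein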
PAFAH1B2 inh: PAFAH1B2 enzyme inhibitors, primary screen, biochemical, fluorescence polarization, human; inhibition, % at 3.39 µM; recombinant PAFAH1B2, FP-rhodamine activity probe; actives 1.2% (n = 340,000); AID 492953, 2010;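 active = inhibition above the mean of all tested compounds plus 3 SD, cut at about 24% in these data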;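 also: 0% = enzyme with DMSO and 100% = wells lacking PAFAH1B2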
Target sequence (P68402 whole entry, looked up): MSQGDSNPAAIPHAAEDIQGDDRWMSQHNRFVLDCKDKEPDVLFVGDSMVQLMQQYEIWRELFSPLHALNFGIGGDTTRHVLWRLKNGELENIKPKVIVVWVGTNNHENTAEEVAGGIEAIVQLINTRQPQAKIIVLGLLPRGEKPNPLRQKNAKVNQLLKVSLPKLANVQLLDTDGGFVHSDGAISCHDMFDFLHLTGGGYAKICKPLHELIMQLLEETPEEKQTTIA
pPAFAH FP inh: pPAFAH enzyme inhibitors, primary screen, biochemical, fluorescence polarization, human. Platelet-activating factor acetylhydrolase (Homo sapiens), Q13093. recombinant pPAFAH, FP-rhodamine probe fluorescence polarization. inhibition, % at 3.39 µM. actives 1.5% (n = 330,000). AID 463082, 2010;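 active = inhibition above the mean inhibition across the screen plus 3 SD, cut at about 25% in these data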;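 also: inhibitors block binding of the rhodamine activity-based probe so polarization drops; 0% = enzyme with DMSO and 100% = wells lacking pPAFAH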
Target sequence (Q13093 whole entry, looked up): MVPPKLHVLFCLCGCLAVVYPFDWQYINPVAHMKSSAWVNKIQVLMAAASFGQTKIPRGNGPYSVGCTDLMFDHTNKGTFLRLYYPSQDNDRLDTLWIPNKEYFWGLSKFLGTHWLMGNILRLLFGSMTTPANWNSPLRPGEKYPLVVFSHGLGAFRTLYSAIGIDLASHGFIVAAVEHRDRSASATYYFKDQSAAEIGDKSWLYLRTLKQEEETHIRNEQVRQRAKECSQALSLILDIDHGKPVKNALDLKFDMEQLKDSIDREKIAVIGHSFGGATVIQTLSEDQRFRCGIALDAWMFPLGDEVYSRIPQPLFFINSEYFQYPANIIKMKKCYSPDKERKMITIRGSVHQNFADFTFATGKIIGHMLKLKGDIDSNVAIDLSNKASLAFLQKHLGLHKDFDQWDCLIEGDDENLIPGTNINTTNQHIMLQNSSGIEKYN
PKA-R1A activ: activators of PKA-R1A holoenzyme, primary screen, biochemical, fluorescence polarization, Cy5-IP20, bovine R1A, mouse PKAc | AID 504707, 2011 | PKA-R1A dissociation; scaled: DMSO 0%, 113 µM cGMP 100% | activation, % at 11.4 µM | actives 0.083% (n = 340,000);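 active = percent activation above the mean of all tested compounds plus 3 SD, cut at about 19% in these data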;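 also: higher means more PKAc released from R1A so a rise in polarization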
R2B FP artifact: fluorescence polarization artefacts, biochemical, artefact control for PKA-R2B activator project. shares compounds with PKA-R2B activ. FP artifact counterscreen. activation, % at 11.4 µM. actives 6% (n = 270); in the data active = activation above about 20%;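 also: Cy5 labelled IP20 peptide probe with compound but no PKA protein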
PKA-R2B act conf: activators of PKA-R2B holoenzyme, confirmation, biochemical, fluorescence polarization, human; shares compounds with PKA-R2B activ; PKA-R2B complex, activation; activation, % at 11.4 µM; actives 9% (n = 270); in the data active = activation above about 19%
* hit, by the source's call. Hits are enriched below; roughly 2.6% of the tested compounds scored in any of these assays.

C[C@H](NC(=O)c1nc[nH]c1C(=O)NC[C@@H](C)O)c1ccccc1 was read as PKA-R2B activ -7 and PKA-R1A activ 5.
`CCOc1c(Br)cc(/C=C(\C#N)C(=O)NC2CC2)cc1OC` gave PKA-R2B activ 19*, PAFAH2 inh 2, PAFAH1B3 inh 4, PAFAH1B2 inh 6, pPAFAH FP inh -3, PKA-R1A activ 1, R2B FP artifact 4 and PKA-R2B act conf 2.
`CN(C)S(=O)(=O)c1ccc(S(=O)(=O)NCc2cccs2)cc1` gave PKA-R2B activ 25*, PAFAH2 inh -3, PAFAH1B3 inh 7, PAFAH1B2 inh 2, pPAFAH FP inh 2, PKA-R1A activ -2, R2B FP artifact 0 and PKA-R2B act conf -1.
CCCC(c1nnnn1CC(=O)OCC)N(Cc1cc2c(C)cc(C)cc2[nH]c1=O)C1CCCC1 (configuration not stated) was read as PKA-R2B activ 19*, PAFAH2 inh 3, PAFAH1B3 inh 11, PAFAH1B2 inh 1, pPAFAH FP inh 2, PKA-R1A activ 7, R2B FP artifact 4 and PKA-R2B act conf -1.
For CCOc1cc(/C=N/n2c(C)nc3ccccc3c2=O)ccc1O the results were PKA-R2B activ 20*, PAFAH2 inh -9, PAFAH1B3 inh 7, PAFAH1B2 inh 8, pPAFAH FP inh -3, PKA-R1A activ -10, R2B FP artifact 2 and PKA-R2B act conf 3.
COC(=O)c1ccc(C(=O)N2CCCC(Nc3ccc(C(C)C)cc3)C2)cc1 (configuration not stated) was read as PKA-R2B activ 0, PAFAH2 inh 0, PAFAH1B3 inh 7, PAFAH1B2 inh 15, pPAFAH FP inh 12 and PKA-R1A activ 11.
CC(=O)NCC(=O)OC(C)C(=O)Nc1ccc(C(C)=O)cc1 (configuration not stated) was read as PKA-R2B activ 19*, PAFAH2 inh 6, PAFAH1B3 inh 9, PAFAH1B2 inh 7, pPAFAH FP inh 5, PKA-R1A activ 0, R2B FP artifact -3 and PKA-R2B act conf 2.
For CC1=CC2(C)NC(=O)C(C)C12 (configuration not stated) the results were PKA-R2B activ -4 and PKA-R1A activ 5.
For Cc1ccc(-c2nc(CS(=O)CC(=O)NCCCN3CCN(Cc4ccccc4)CC3)c(C)o2)cc1 (configuration not stated) the results were PKA-R2B activ 6, PAFAH2 inh 12, PAFAH1B3 inh 0, PAFAH1B2 inh 0, pPAFAH FP inh 0 and PKA-R1A activ -5.
`CCNC(=S)NNc1nc(N2CCOCC2)nc(N2CCOCC2)n1` gave PKA-R2B activ 19*, PAFAH2 inh 4, PAFAH1B3 inh 4, PAFAH1B2 inh 7, pPAFAH FP inh 0, PKA-R1A activ -10, R2B FP artifact 1 and PKA-R2B act conf 1.
For CCOC(=O)c1c(NC(=O)CSc2nnc(N)s2)sc(C)c1-c1ccc(C)cc1 the results were PKA-R2B activ -8, PAFAH2 inh -9, PAFAH1B3 inh -7, PAFAH1B2 inh -12, pPAFAH FP inh 20 and PKA-R1A activ -12.
For CCCC(c1nnnn1CC(=O)OCC)N(Cc1cc2ccc(C)cc2[nH]c1=O)C1CCCC1 (configuration not stated) the results were PKA-R2B activ -3, PAFAH2 inh 4, PAFAH1B3 inh 0, PAFAH1B2 inh 2, pPAFAH FP inh 2 and PKA-R1A activ 2.
`FC(F)(F)c1ccc(-c2noc(CN3CCCN(C4CCCCC4)CC3)n2)cc1` gave PKA-R2B activ 4, PAFAH2 inh -2, PAFAH1B3 inh -1, PAFAH1B2 inh 1, pPAFAH FP inh 5 and PKA-R1A activ -3.
`COc1cccc(CNC(=O)CCSCc2ccccc2F)c1` gave PKA-R2B activ 20*, PAFAH2 inh 2, PAFAH1B3 inh 6, PAFAH1B2 inh -1, pPAFAH FP inh -2, PKA-R1A activ 5, R2B FP artifact -2 and PKA-R2B act conf -1.
CCOc1ccc(Oc2ccc(-c3nnc(-c4ccccc4)o3)cc2[N+](=O)[O-])cc1 was read as PKA-R2B activ 21*, PAFAH2 inh 0, PAFAH1B3 inh -2, PAFAH1B2 inh -3, pPAFAH FP inh 2, PKA-R1A activ 13, R2B FP artifact -1 and PKA-R2B act conf -1.
For CC(C)NC1=C(Cl)C(=O)c2ccccc2C1=O the results were PKA-R2B activ -5, PAFAH2 inh -1, PAFAH1B3 inh 8, PAFAH1B2 inh 1, pPAFAH FP inh -1 and PKA-R1A activ -5.
Screening Cc1cc(C(=O)NC2CCCN(Cc3ccc(Cl)cc3)C2)c(C)o1 (configuration not stated) returned PKA-R2B activ 20*, PAFAH2 inh 4, PAFAH1B3 inh 6, PAFAH1B2 inh 0, pPAFAH FP inh -5, PKA-R1A activ 3, R2B FP artifact 2 and PKA-R2B act conf 0.
`COc1ccc(S(=O)(=O)N[C@H](C(=O)O)C(C)C)cc1` gave PKA-R2B activ 19*, PAFAH2 inh 0, PAFAH1B3 inh 3, PAFAH1B2 inh 2, pPAFAH FP inh -2, PKA-R1A activ 10, R2B FP artifact 4 and PKA-R2B act conf 4.
NC(=O)c1ccc(NC(=O)COC(=O)c2ccc(Br)c(S(=O)(=O)N3CCOCC3)c2)cc1 was read as PKA-R2B activ -10, PAFAH2 inh 5, PAFAH1B3 inh 1, PAFAH1B2 inh 1 and PKA-R1A activ 6.
Screening O=C1NCCCN1C1OC(CO)C(O)C1O (configuration not stated) returned PKA-R2B activ 22*, PKA-R1A activ 11, R2B FP artifact 6 and PKA-R2B act conf 6.
`CCCC(=Nc1ccccc1)C1=C(O)C(C(=O)OC)C(C)(C)CC1=O` (configuration not stated) gave PKA-R2B activ 0, PAFAH2 inh 0, PAFAH1B3 inh 1, PAFAH1B2 inh 1, pPAFAH FP inh 2 and PKA-R1A activ -8.
COCCN=c1scc(-c2ccccc2)n1/N=C/c1c[nH]c2ccccc12 was read as PKA-R2B activ -9, PAFAH2 inh 13, PAFAH1B3 inh 6, PAFAH1B2 inh 4, pPAFAH FP inh 12 and PKA-R1A activ -3.
